Measurements from PubChem BioAssay AID1159580 (chemical genetic matrix, 2015).
Among all 5,500 compounds or so, about 2,000 (36%) were called active. Another 18% or so got no clear call; they are omitted. Rule as the data show it: active = normalized growth mostly below about 0.91 (no sharp cut-off); inconclusive = no clear call, values can overlap the other calls; inactive = mostly above about 0.92. The list shows a part of the results.

Test: chemical genetic growth profiling, strain panel (AID 1159580);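 also: tested at 20 µM; growth read once vehicle control cultures reached saturation at 30 °C; 1 = growth at the plate median or of vehicle wells; lower values mean less growth of the strain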
Conditions: S. cerevisiae deletion strains, growth OD

Measured: normalized growth

CC(=O)O[C@@H]1CC[C@]2(C)C3CC[C@]4(C)C(=O)CCC4C3CC[C@H]2C1 (stereo partly specified)
active: locus YBR009C, strain hhf1, active compounds read low 0.866 | locus YDL035C, strain GPR1, active compounds read low 0.85 | locus YDR162C, strain NBP2, active compounds read low 0.661 | locus YDR502C, strain sam2, active compounds read low 0.883 | locus YGR135W, strain pre9, active compounds read low 0.876 | locus YIL066C, strain RNR3, active compounds read low 0.852 | locus YLR262C, strain YPT6 (second series), active compounds read low 0.725 | locus YLR320W, strain mms22, active compounds read low 0.868 | locus YML032C, strain rad52, active compounds read low 0.885 | locus YMR205C, strain PFK2, active compounds read low 0.867 | locus YNL307C, strain MCK1, active compounds read low 0.848 | locus YNR052C, strain pop2, active compounds read low 0.877 | locus YOL147C, strain pex11, active compounds read low 0.865 | locus YOR001W, strain rrp6, active compounds read low 0.891 | locus YOR184W, strain ser1, active compounds read low 0.713 | locus YOR270C, strain vph1, active compounds read low 0.72
inactive: locus YAL021C, strain ccr4, active compounds read low 0.944 | locus YAL026C, strain drs2, active compounds read low 0.967 | locus YAL030W, strain snc1, active compounds read low 1.01 | locus YBL061C, strain skt5, active compounds read low 0.988 | locus YBR021W, strain FUR4, active compounds read low 0.861 | locus YBR023C, strain chs3, active compounds read low 0.98 | locus YBR171W, strain sec66, active compounds read low 0.97 | locus YBR229C, strain ROT2, active compounds read low 0.934 | locus YBR231C, strain swc5, active compounds read low 1.01 | locus YBR279W, strain paf1, active compounds read low 1 | locus YCL011C, strain gbp2, active compounds read low 0.973 | locus YCL016C, strain dcc1, active compounds read low 1.02 | locus YCL029C, strain bik1, active compounds read low 0.987 | locus YCL061C, strain MRC1, active compounds read low 0.979 | locus YCL069W, strain vba3, active compounds read low 0.96 | locus YCR088W, strain abp1, active compounds read low 0.984 | locus YDL005C, strain med2, active compounds read low 1 | locus YDL040C, strain nat1, active compounds read low 0.982 | locus YDL074C, strain BRE1, active compounds read low 0.867 | locus YDL101C, strain DUN1, active compounds read low 0.964 | locus YDL185W, strain tfp1, active compounds read low 0.981 | locus YDL192W, strain arf1, active compounds read low 0.937 | locus YDR001C, strain nth1, active compounds read low 0.997 | locus YDR069C, strain doa4, active compounds read low 0.969 | locus YDR101C, strain arx1, active compounds read low 0.995 | locus YDR137W, strain rgp1, active compounds read low 0.876 | locus YDR150W, strain NUM1, active compounds read low 0.992 | locus YDR159W, strain sac3, active compounds read low 0.931 | locus YDR195W, strain ref2 1.07 | locus YDR297W, strain sur2, active compounds read low 1.01 | locus YDR318W, strain mcm21, active compounds read low 0.942 | locus YDR334W, strain swr1, active compounds read low 0.972 | locus YDR335W, strain msn5, active compounds read low 0.995 | locus YDR388W, active compounds read low 0.939 | locus YDR392W, strain spt3, active compounds read low 0.929 | locus YEL003W, strain gim4, active compounds read low 0.965 | locus YEL037C, strain rad23, active compounds read low 0.985 | locus YEL061C, strain CIN8 (second series), active compounds read low 0.988 | locus YEL061C, strain CIN8, active compounds read low 0.983 | locus YER015W, strain faa2, active compounds read low 0.996 | locus YER016W, strain bim1, active compounds read low 1.03 | locus YER110C, active compounds read low 0.996 | locus YER111C, strain swi4, active compounds read low 0.986 | locus YER155C, strain BEM2 (second series), active compounds read low 0.992 | locus YER155C, strain BEM2, active compounds read low 1.01 | locus YER167W, strain BCK2, active compounds read low 0.947 | locus YFR010W, strain ubp6, active compounds read low 0.972 | locus YGL078C, strain dbp3, active compounds read low 0.948 | locus YGL086W, strain mad1, active compounds read low 0.987 | locus YGL167C, strain pmr1, active compounds read low 0.999 | locus YGL173C, strain kem1, active compounds read low 0.953 | locus YGL227W, strain vid30, active compounds read low 0.989 | locus YGL240W, strain doc1, active compounds read low 0.985 | locus YGL248W, strain PDE1, active compounds read low 0.959 | locus YGL253W, strain hxk2, active compounds read low 0.966 | locus YGR252W, strain gcn5, active compounds read low 0.83 | locus YHR013C, strain ard1, active compounds read low 1.05 | locus YHR027C, strain rpn1, active compounds read low 0.977 | locus YHR030C, strain SLT2, active compounds read low 0.999 | locus YHR079C, strain IRE1 (second series), active compounds read low 0.987 | locus YHR094C, strain hxt1, active compounds read low 0.978 | locus YHR129C, strain ARP1, active compounds read low 0.974 | locus YHR142W, strain chs7, active compounds read low 0.943 | locus YHR200W, strain rpn10, active compounds read low 0.978 | locus YIL073C, strain SPO22, active compounds read low 0.872 | locus YIL125W, strain kgd1, active compounds read low 0.981 | locus YIR030C, strain dcg1, active compounds read low 0.967 | locus YJL092W, strain hpr5, active compounds read low 0.986 | locus YJL095W, strain BCK1 (second series), active compounds read low 0.949 | locus YJL095W, strain BCK1, active compounds read low 0.828 | locus YJL115W, strain asf1, active compounds read low 0.991 | locus YJL129C, strain trk1, active compounds read low 0.942 | locus YJL134W, strain LCB3, active compounds read low 0.951 | locus YJL154C, strain vps35, active compounds read low 0.988 | locus YJL164C, strain tpk1, active compounds read low 0.949 | locus YJL166W, strain qcr8, active compounds read low 0.922 | locus YJL168C, strain set2, active compounds read low 0.995 | locus YJL187C, strain SWE1 (second series), active compounds read low 0.955 | locus YJR043C, strain POL32, active compounds read low 0.962 | locus YJR075W, strain HOC1, active compounds read low 0.982 | locus YKL009W, strain mrt4, active compounds read low 0.941 | locus YKL068W, active compounds read low 0.979 | locus YKL085W, strain MDH1 (second series), active compounds read low 0.954 | locus YKL085W, strain MDH1, active compounds read low 0.954 | locus YKL160W, strain elf1, active compounds read low 1.03 | locus YKL190W, strain CNB1, active compounds read low 0.973 | locus YKR001C, strain vps1, active compounds read low 0.984 | locus YKR026C, strain gcn3, active compounds read low 0.982 | locus YKR091W, strain srl3, active compounds read low 0.989 | locus YLL001W, strain dnm1, active compounds read low 0.974 | locus YLL026W, active compounds read low 0.999 | locus YLL041C, strain sdh2, active compounds read low 0.986 | locus YLR027C, strain aat2, active compounds read low 0.962 | locus YLR039C, strain RIC1, active compounds read low 0.772 | locus YLR058C, strain SHM2, active compounds read low 0.96 | locus YLR102C, strain apc9, active compounds read low 0.991 | locus YLR221C, strain rsa3, active compounds read low 0.91 | locus YLR258W, strain gsy2, active compounds read low 0.974 | locus YLR262C, strain YPT6, active compounds read low 0.672 | locus YLR268W, strain sec22, active compounds read low 0.979 | locus YLR330W, strain CHS5, active compounds read low 0.933 | locus YLR342W, strain FKS1 (second series), active compounds read low 0.804 | locus YLR342W, strain FKS1, active compounds read low 0.962 | locus YLR357W, strain rsc2, active compounds read low 1.02 | locus YLR370C, strain arc18, active compounds read low 1.02 | locus YLR371W, strain rom2, active compounds read low 0.992 | locus YLR384C, strain iki3, active compounds read low 1.02 | locus YLR418C, strain cdc73, active compounds read low 0.843 | locus YML016C, strain PPZ1, active compounds read low 0.969 | locus YML120C, strain ndi1, active compounds read low 0.943 | locus YML124C, strain tub3, active compounds read low 1 | locus YMR058W, strain fet3, active compounds read low 0.95 | locus YMR078C, strain ctf18, active compounds read low 1 | locus YMR125W, strain sto1, active compounds read low 1 | locus YMR129W, active compounds read low 1 | locus YMR223W, strain ubp8, active compounds read low 0.916 | locus YMR231W, strain pep5, active compounds read low 0.993 | locus YMR307W, strain GAS1, active compounds read low 0.797 | locus YNL067W, strain RPL9B, active compounds read low 1 | locus YNL071W, strain lat1, active compounds read low 0.949 | locus YNL209W, strain ssb2, active compounds read low 0.989 | locus YNL233W, strain BNI4, active compounds read low 0.941 | locus YNL248C, strain rpa49, active compounds read low 0.963 | locus YNL250W, strain rad50, active compounds read low 0.963 | locus YNL271C, strain bni1, active compounds read low 0.979 | locus YNL298W, strain CLA4, active compounds read low 0.913 | locus YNL322C, strain KRE1 (second series), active compounds read low 1.02 | locus YNR049C, strain mso1, active compounds read low 1.01 | locus YOL012C, strain htz1 1.51 | locus YOR061W, strain CKA2, active compounds read low 0.942 | locus YOR069W, strain VPS5, active compounds read low 0.977 | locus YOR070C, strain gyp1, active compounds read low 1 | locus YOR080W, strain dia2, active compounds read low 1.01 | locus YOR083W, strain WHI5, active compounds read low 0.975 | locus YOR106W, strain vam3, active compounds read low 0.978 | locus YOR136W, strain idh2, active compounds read low 0.998 | locus YOR144C, strain elg1, active compounds read low 1 | locus YOR265W, strain rbl2, active compounds read low 0.983 | locus YOR290C, strain snf2, active compounds read low 0.958 | locus YOR316C, strain cot1, active compounds read low 0.986 | locus YPL051W, strain arl3, active compounds read low 1 | locus YPL078C, strain atp4, active compounds read low 0.964 | locus YPL106C, strain sse1, active compounds read low 1.03 | locus YPL240C, strain hsp82, active compounds read low 0.99 | locus YPL241C, strain CIN2, active compounds read low 0.985 | locus YPR119W, strain clb2, active compounds read low 0.994 | locus YPR141C, strain kar3, active compounds read low 0.991 | locus YPR163C, strain tif3, active compounds read low 0.981 | locus YPR167C, strain met16, active compounds read low 0.942 | strain wtn01, active compounds read low 1.01
